Experimental data reported in PubChem BioAssay (NCI).
“And” between values parts separate entries of the source, which are not always exact repeats. Identical values can stand only once. This is part of a sample that, as a whole, favours compounds with a hit. Of some 83,000 tested, about 20% had one in any assay.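 Activity criterion: percent growth below 10, measured after cells in 96-well plates were exposed to a single compound concentration for 48 hours.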 Unmarked numbers belong to inactive results. The source made the active and inactive calls.

Each molecule was assayed on MDA-MB-468 breast (assay: NCI-60 one-dose screen, 48 h (100 = growth as untreated, 0 = no growth, -100 = all killed)). Settings: 10 µM unless noted.

SMILES	growth
Cc1[nH]c(N=Nc2ccccc2)nc1N=Nc1ccccc1	24.1%
CC/C(=C(/c1ccc(Cl)cc1)c1ccc(OCCN)cc1)c1ccccc1	88.8%
C=C1c2c(C)nn(-c3ccc(OC)cc3)c2N(C)C23C[C@@H]1C1(C)c4c(C)nn(-c5ccc(OC)cc5)c4N(C)C(C)(C[C@H]12)C3 (stereo not given in full)	31.9%
COC(=O)c1ccc2[nH]c(O)c(C(=Nc3ccc(N(C)C(=O)CN4CCN(C)CC4)cc3)c3ccc(N)cc3)c2c1	62%
Cc1cn(-c2cc(C(=O)Nc3cccc(-n4ccc5c(NC(=O)c6ccccc6)nccc54)c3)cc(C(F)(F)F)c2)cn1	-9.97% (active)
CC(=O)CC(C)(C)c1ccc(Cl)cc1	90.4%
O=[N+]([O-])c1c(O)c(Cl)cc(Cl)c1Cl	91.2%
COc1ccc(-c2nc(-c3nc4ccc(Cl)cc4[nH]3)c3ccccn23)cc1	61.5%
CCOC(=O)C1=C(C)NC(=S)NC1c1ccccc1 (stereo not given)	98.3%
C=C(C)COc1ccc(C(C)(C)C)cc1	91.2%
COc1cc2c(cc1OC)C(Sc1ccc(C)cc1)c1c(nc(N)c(C#N)c1N)O2 (stereo not given)	-46.7% (active)
C[C@H]1[C@H](C)CC[C@]2(C(=O)Nc3ccc4ncccc4c3)CC[C@]3(C)C(=CC[C@@H]4[C@@]5(C)CCCNC(C)(C)[C@@H]5CC[C@]43C)[C@H]12	-55.7% (active)
O=c1c2cc(F)ccc2sc2c(NCCCNCCO)nc3ccc(F)cc3c12	39.7%
O=S(=O)(Nc1ccccc1)c1ccc(C2CC3(Cl)C(Cl)=C(Cl)C2(Cl)C3(Cl)Cl)cc1 (stereo not given)	62.2%
Cn1ccnc1C(=O)/C=C/c1ccc(C(=O)Nc2ccccc2O)cc1	-3.85% (active)
COC(=O)c1nc(N)nc(C(=O)OC)c1C(=O)c1ccc(OC)cc1	98.1% and 47.2%
CN(Cc1ccccc1)Cc1ccc([N+](=O)[O-])cc1I	93.3%
COc1cccc(-c2nn(-c3ccccc3)cc2-c2ccnc(NCCNC(=O)Nc3cccc(C(F)(F)F)c3)c2)c1	15.5%
COc1ccccc1OC(=O)Oc1ccccc1OC	106% and 119%
COc1nc2c(cc1S(=O)(=O)c1ccccc1)CCc1c-2cnn1-c1ccccc1Cl	40.4%

SMILES	growth
CCN(CC)CCOc1ccc2c(-c3ccccc3)c(-c3ccc(OC)cc3)c(=O)oc2c1	44.5%
COc1ccc(NC(=O)c2sc3nc(C)c(C(=O)/C=C/c4cccc(OC)c4)cc3c2N)cc1	27.9%
N=C(N)c1ccc(-c2ccc(-c3cc(F)cc(F)c3)o2)nc1	85.3%
C#CCNC1CCC(c2csc(C#C)n2)=C1C (stereo not given)	58.9%
COc1ccc(C(=O)Cn2c(C(=O)c3ccccc3)nc3ccccc32)cc1	2.35% (active)
O=C(O)c1ccc([N+](=O)[O-])cc1S(=O)(=O)O	98.6%
CN(CCC#N)c1ccc(/C=C2\NC(=O)NC2=O)cc1	110%
CN(C)CC(C(=O)c1ccccc1)c1ccccc1 (stereo not given)	-47.8% (active)
Nc1nc(Br)nc2c1ncn2C1CC(O)C(CO)O1 (stereo not given)	100%
COC(=O)C(CSC(c1ccccc1)(c1ccccc1)c1ccccc1)NC(=O)C(CC(N)=O)NC(=O)OCc1ccccc1 (stereo not given)	-17.7% (active)
CC(CN1CCCCC1)C(=O)c1ccccc1 (stereo not given)	105%
Cc1cc(NCc2cc(Nc3ccnc4cc(Cl)ccc34)ccc2F)nc(N2CCN(C)CC2)n1	-45.9% (active)
COc1ccc(/C=N/NC(=O)Cn2c(Cc3cccc4ccccc34)nc3ccccc32)cc1	92.4%
CCCN1CCN(c2ccc3nc(-c4ccc5nc(-c6ccc(OCC)cc6)[nH]c5c4)[nH]c3c2)CC1	-67.6% (active)
CC(=O)/C(=C/c1ccc(-c2ccccc2)cc1)C(=O)c1ccccc1	92.2%
CN(C)CC1C(=O)O[C@H]2[C@H]1CC/C(COC(=O)NCc1ccc(Cn3c(=O)sn(CCCI)c3=O)cc1)=C\CC[C@@]1(C)O[C@@H]21 (stereo not given in full)	-73.3% (active)
N#CC1=C(N)Oc2c(ccc3ccccc23)C1c1cccs1 (stereo not given)	26.5%
Cc1cc(C)c(O)c(CNCCCCCCNCc2cc(C)cc(C)c2O)c1	-72.2% (active)
CSc1nc(N)c2[nH]c(-c3cc4ccccc4[nH]c3=O)nc2n1	1.87% (active)
CCN1CCN(c2nc(C)cc(N(CCCNc3ccnc4cc(Cl)ccc34)Cc3ccc4c(c3)OCO4)n2)CC1	-33.5% (active)
